About 1,900 (0.58%) of roughly 330,000 compounds were called active. The full list was thinned out, with actives kept by preference. A number with no mark means an inactive call.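 Rule for the calls: active = inhibition of aptamer binding above 40%, roughly 3 SD of noise, on plates passing a quality check; inactive = the rest.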

Chain of Beta-adrenergic receptor kinase 1 (Homo sapiens) (P25098 whole entry, looked up): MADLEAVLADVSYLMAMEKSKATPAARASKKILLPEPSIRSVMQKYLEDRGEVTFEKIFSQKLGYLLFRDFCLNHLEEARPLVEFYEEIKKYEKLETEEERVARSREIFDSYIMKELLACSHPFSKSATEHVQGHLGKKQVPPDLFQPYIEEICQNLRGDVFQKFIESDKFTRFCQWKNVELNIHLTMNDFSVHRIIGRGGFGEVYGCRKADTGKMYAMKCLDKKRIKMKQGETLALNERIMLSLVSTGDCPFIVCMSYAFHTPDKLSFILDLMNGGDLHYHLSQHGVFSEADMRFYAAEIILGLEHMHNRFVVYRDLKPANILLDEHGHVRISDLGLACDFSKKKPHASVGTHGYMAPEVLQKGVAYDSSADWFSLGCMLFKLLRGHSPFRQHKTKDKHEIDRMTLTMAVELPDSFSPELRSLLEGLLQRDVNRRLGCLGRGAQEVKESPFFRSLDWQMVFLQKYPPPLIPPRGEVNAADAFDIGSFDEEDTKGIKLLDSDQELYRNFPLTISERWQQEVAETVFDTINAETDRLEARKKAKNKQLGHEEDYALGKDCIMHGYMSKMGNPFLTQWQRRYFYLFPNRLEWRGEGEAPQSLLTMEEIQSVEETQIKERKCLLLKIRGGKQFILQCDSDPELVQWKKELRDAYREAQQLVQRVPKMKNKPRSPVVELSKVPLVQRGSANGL

The assay addresses Beta-adrenergic receptor kinase 1 (Homo sapiens) (UniProt P25098). As to the kind of experiment: compounds blocking aptamer binding on GRK2 – biochemical, human GRK2, bead flow cytometry, HTS, primary screen (AID 488847).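 Note: median bead fluorescence of bound FAM aptamer so fluorescent compounds give negative values.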 Conditions: FAM-aptamer displacement from GRK2, at 10 µM, stronger effect = higher value. (In flow cytometry, cells or beads pass a laser one at a time.)
Turning to `C[C@@H](O)c1nc2ccccc2n1N`, the inhibition of aptamer binding was 0%. Under `CCCCn1c(SCC(=O)N2CCOCC2)nc2c1c(=O)n(C)c(=O)n2C` stands 0%; under `O=[N+]([O-])c1cc(Cl)cc(/C=N/NC(=S)Nc2cc(S(=O)(=O)N3CCOCC3)ccc2Cl)c1O`, 98% (active).

Regarding `CCOC(=O)N1CCC(NC(=O)C(C)n2c3ccccc3c3cnn(C)c(=O)c32)CC1` (stereo not drawn), the inhibition of aptamer binding was 4%. The same measure for `O=C(CSCc1ccc([N+](=O)[O-])cc1)NCCSCc1ccccc1`: 0%. The same measure for `CCOC(=O)C1CCN(C(c2cc3cc(C)cc(C)c3[nH]c2=O)c2nnnn2C2CCCCC2)CC1` (stereo not drawn): 0%; for `CCCNc1c(N)c(=O)c1=O`: 6%. For the molecule `C[C@H](NS(=O)(=O)c1ccc(Cl)cc1)C(=O)OCC(=O)N1CCOCC1`, the inhibition of aptamer binding was 8%. For the molecule `O=C(NCCCN1CCCCC1)c1ccc2c(c1)NC(=O)C(N1CCOCC1)S2` (stereo not drawn), the inhibition of aptamer binding was 3%. As to `COc1ccc(C2=NN(C(=O)CSc3nc(=O)n4ccc(C)cc4n3)C(c3ccc(C)cc3)C2)cc1` (stereo not drawn), the inhibition of aptamer binding was 2%. Under `CC(c1nnc(SCC(=O)Nc2sccc2C#N)n1-c1ccc(Cl)cc1)N(C)C` (stereo not drawn) stands 0%; under `CCOC(=O)CN(C(=O)CN1CCOCC1)c1ccc(Br)cc1`, 0%. In the case of `CC[N+](C)(CC)CCC[n+]1c(-c2ccccc2)c2cc(N)ccc2c2ccc(N)cc21`, the inhibition of aptamer binding was 62% (active). The same measure for `CN(C)c1ccc(NC(=S)N(CCc2ccccc2)C2CC(=O)N(c3c(Cl)cccc3Cl)C2=O)cc1` (stereo not drawn): 1%. Consider `COCc1ccc(CN2CCC(Oc3ccc(C(=O)NCc4ccccn4)cc3)CC2)o1`, for which the inhibition of aptamer binding was 0%. Under `O=C(NC1CC1)C1=C[C@H](c2coc3ccccc3c2=O)C[C@H](OCCCCO)O1` stands 2%; under `O=C(N[C@H]1C/C=C\C(c2ccc(F)cc2)N(Cc2ccccc2)C(=O)C1)OCC1c2ccccc2-c2ccccc21` (stereo partly drawn), 0%; under `O=C(NC1CCCC1)C(c1ccc(N2CCOCC2)cc1)N(C(=O)c1ccco1)c1ccccc1F` (stereo not drawn), 1%. On to `CSc1nc2ccccc2c(=O)n1Cc1ccc(F)cc1`, for which the inhibition of aptamer binding was 76% (active). `COc1ccc(CNC(=O)COc2ccccc2C(=O)c2cnn(-c3ccccc3)c2)cc1OC`: the inhibition of aptamer binding was 1%. Under `O=C(COC(=O)c1ccccc1)Nc1cccc(S(=O)(=O)N2CCOCC2)c1` stands 1%; under `C/C(=N\Nc1nc2ccccc2[nH]1)c1cccs1`, 100% (active). With `Cc1cccc(C(=O)OCC(=O)Nc2sc3c(c2C#N)CCC3)c1`, the inhibition of aptamer binding is 6%. The same measure for `CC(=O)Nc1cccc(C(=O)OCC(=O)c2ccc3c(c2)OCO3)c1`: 0%; for `CCOC(=O)C1=C(N)N(c2ccc(C)cc2)C2=C(C(=O)CCC2)C1c1cccs1` (stereo not drawn): 45% (active). Under `COc1cc(C)ccc1OCC(=O)OCC(=O)c1ccc[nH]1` stands 0%; under `Cc1ccccc1C(=O)N1CCC(C(=O)Nc2ccc(S(=O)(=O)N(C)C(C)C)cc2)CC1`, 0%. Under `C/C(=N\NC(=S)NCc1ccccc1)C1CCCCC1` stands 1%; under `O=C(c1cnn(-c2ccc(Cl)cc2)c1)c1ccccc1O`, 47% (active). Turning to `CCCC/S(C)=N/S(=O)(=O)c1ccc(C)cc1` (stereo not drawn), the inhibition of aptamer binding is 1%. The same measure for `c1ccc(CC2CCN(c3nc4ccccc4n4cnnc34)CC2)cc1`: 0%; for `CCCCn1c(N)c(N(CCC(C)C)C(=O)c2ccc(COc3ccccc3)o2)c(=O)[nH]c1=O`: 1%; for `CCn1nc(C)c(NC(=O)/C=C/c2ccc(OC)c(COc3ccc(Br)cc3)c2)c1C`: 1%.

These data come from PubChem BioAssay AID488847 (NMMLSC, 2010).
